Screens deposited in PubChem BioAssay by National Center for Advancing Translational Sciences (NCATS).
An excerpt weighted towards active compounds, which were near 5.5% of everything screened.
ELG1 repair inh: qHTS screen for small molecules that inhibit ELG1-dependent DNA repair in human embryonic kidney (HEK293T) cells expressing luciferase-tagged ELG1; HEK293T ELG1-luciferase reporter, luminescence, 16 h; DNA damage induced by 5-fluorouridine; Potency, µM (highest dose often 46.1 µM), inactives show top-dose activity change, negative = inhibition, most hits filed as inhibitors; actives 2.3% (n = 330,000); AID 504467, 2011; note: potency is the fitted concentration of half-maximal effect; nearly all actives have a fitted effect of over 55% in size
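DMSO vehicle served as the neutral condition. Each well held 2,000 cells given 5-fluorouridine plus compound; after 16 hr at 37 °C/5% CO2, ONE-Glo was added and luciferase measured 30 min later.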
FBPA coupling cs: qHTS Assay for Inhibitors of Fructose-1,6-bisphosphate Aldolase from Giardia Lamblia: Coupling assay counterscreen; coupling enzyme system counterscreen, AmpLite Red fluorescence; activity change, negative = inhibition, % at 58.2 µM, hits read low; actives 0.67% (n = 290,000); in the data active = activity change below about -30%
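Counterscreen lacking aldolase: glyceraldehyde-3-phosphate coupling-enzyme reagent preincubated 10 min at RT with compound (at 57.5 uM final), then substrate/coupling system with AmpLite Red added; fluorescence read at 525/598 nm after 20 min RT.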
Giardia killer: Small Molecules that selectively kill Giardia lamblia: qHTS; Giardia lamblia trophozoite viability; activity change, % at 7.66 µM, hits read low; actives 0.15% (n = 340,000); AID 540267, 2011; in the data active = activity change below about -80%; inconclusive = between about -30% and that limit;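 note: parasites exposed to compound for two days anaerobically before the ATP read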
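Killing of trophozoites was scored by loss of ATP luminescence after a 48 hrs anaerobic exposure to compounds at 37 deg C, using 100 cells per well.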
Sfp PPTase inh: qHTS Assay for Inhibitors of Bacillus subtilis Sfp phosphopantetheinyl transferase (PPTase); 4'-phosphopantetheinyl transferase ffp (Bacillus subtilis), Q9F4F7; Biochemical Sfp PPTase activity, qHTS; Potency, µM, without a hit: largest response in the series, negative = inhibition, most hits filed as inhibitors; actives 3.5% (n = 310,000);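 note: the enzyme is Sfp with the accession as filed and its product quenches rhodamine fluorescence; potency is the fitted concentration of half-maximal effect; 0% = enzyme reaction without inhibitor and -100% = no enzyme wells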
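Fluorescence-quenching assay with 15 nM Sfp, 5 uM rhodamine-CoA and 12.5 uM BHQ-2-labelled ybbR peptide in pH 7.6 Hepes/MgCl2 buffer. Enzyme was pre-incubated with compound for 15 min at room temperature. Rate was taken from the 30-min fluorescence change (525/598 nm).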
The depositor's hits bear a star. Unless noted, calls come from the whole dose curve; as a rule, active = well fitted curve in the direction sought with a large enough effect; inconclusive = small, poorly fitted or top-dose-only effect, or another doubt; inactive = no such curve, though single readings can be large; an effect the other way counts as inactive or inconclusive. Unless noted, % is set by controls: 0 for no effect and ±100 for the full control effect.

Results for CCOC(=O)c1c(C)oc2c1c1c(c3ccccc32)OCN(Cc2ccccn2)C1 ?
ELG1 repair inh: inconclusive; FBPA coupling cs: -37.3*; Giardia killer: 1.7; Sfp PPTase inh: inconclusive

What do the screens show for `O=[N+]([O-])c1cc(F)c2cccnc2c1O`?
ELG1 repair inh: 20.6µM*; FBPA coupling cs: -28.1; Giardia killer: 33.7; Sfp PPTase inh: inconclusive

Results for Cc1cccc(Nc2cc(Cl)nc(SCC(=O)O)n2)c1C ?
FBPA coupling cs: 0.8; Sfp PPTase inh: 20.7%

How did C=CCn1c(COc2ccc(F)cc2)nnc1SCC(=O)NC(=O)NCc1ccco1 do in these assays?
ELG1 repair inh: 1.1%; FBPA coupling cs: 1.9; Giardia killer: 2.0; Sfp PPTase inh: -25.7%

How did COC1/C=C/OC2(C)Oc3c(C)c(O)c4c(O)c(c(/C=N/N5CCN(C)CC5)c(O)c4c3C2=O)NC(=O)/C(C)=C/C=C/C(C)C(O)C(C)C(O)C(C)C(OC(C)=O)C1C (configuration not stated) do in these assays?
FBPA coupling cs: -17.9; Sfp PPTase inh: -30.0%

Results for COc1ccc(C(=O)N/C(=C\c2cc(OC)c(OC)cc2[N+](=O)[O-])C(=O)NCC(=O)O)cc1 ?
ELG1 repair inh: 3.4%; FBPA coupling cs: -0.3; Giardia killer: -17.9; Sfp PPTase inh: 2.2%

How did O=C1N[C@@H](Cc2ccccc2)COC(=O)[C@H](Cc2ccc(F)cc2)C/C=C\C[C@@H]1CC(=O)N(CCO)Cc1ccccc1 do in these assays?
ELG1 repair inh: 20.6µM*; Giardia killer: -4.7

Results for Cc1cccc(N(CC(=O)NC2CCCC2)C(=O)c2cc3cc4cccc(C)c4nc3s2)c1C ?
ELG1 repair inh: 18.4µM*; FBPA coupling cs: -5.9; Giardia killer: 6.7; Sfp PPTase inh: 3.4%

Results for CC1CN(CCN2CC(C)N(C=O)CC2C)C(C)CN1C=O (configuration not stated) ?
Giardia killer: 7.7

How did Cn1c(-c2ccccc2)nc2cnccc21 do in these assays?
ELG1 repair inh: 79.7%; FBPA coupling cs: 6.5; Giardia killer: -12.4; Sfp PPTase inh: -6.4%

What do the screens show for `O=C(CN1CCN(C(=O)c2ccco2)CC1)N1CCc2[nH]c3ccccc3c2C1`?
ELG1 repair inh: 0.4%; FBPA coupling cs: -23.2; Giardia killer: -6.2; Sfp PPTase inh: 35.5µM*

Results for CC(=O)c1ccc(N2CCN(CC(=O)NC(=O)NCc3ccccc3)CC2)cc1 ?
ELG1 repair inh: 8.9%; Giardia killer: 10.3

How did CN(C)c1ccc(-c2nn3c(-c4ccc(Cl)cc4)nnc3s2)cc1 do in these assays?
ELG1 repair inh: 0.2%; FBPA coupling cs: 4.4; Giardia killer: -12.0; Sfp PPTase inh: -5.5%

What do the screens show for `NNc1ccc2c(C(F)(F)F)cc(C(F)(F)F)nc2n1`?
ELG1 repair inh: 7.7%; FBPA coupling cs: -0.1; Giardia killer: -11.7; Sfp PPTase inh: 56.2µM*

How did COC(=O)c1ccccc1N/C=C1\CCc2c(c(C)nn2-c2ccccn2)C1=O do in these assays?
ELG1 repair inh: inconclusive; FBPA coupling cs: -17.0; Giardia killer: 3.9; Sfp PPTase inh: 44.7µM*

How did Cc1ccccc1OCC(=O)NNC(=O)C1CCN(c2ncnc3sc(C)c(C)c23)CC1 do in these assays?
ELG1 repair inh: 20.6µM*; Giardia killer: -8.3

What do the screens show for `COc1cccc(-n2nc(-c3ccnn3-c3ccc(C)cc3)c(=O)n(C)c2=O)c1`?
ELG1 repair inh: 20.6µM*; FBPA coupling cs: 4.3; Giardia killer: 7.2; Sfp PPTase inh: 5.5%

How did COc1cc(/C=C2\SC(=O)N(CCNC(=O)c3c(C)noc3C)C2=O)cc(OC)c1OC do in these assays?
ELG1 repair inh: 18.3µM*; Giardia killer: 30.3

Results for COC(=O)c1nn(-c2ccc3c(c2)OCO3)cc1O ?
ELG1 repair inh: inconclusive; Giardia killer: -2.2; Sfp PPTase inh: 8.2%

How did CCOc1ccccc1N1C(=O)CC(Nc2ccc(N3CCOCC3)cc2)C1=O (configuration not stated) do in these assays?
ELG1 repair inh: inconclusive; FBPA coupling cs: -0.1; Giardia killer: -15.8; Sfp PPTase inh: -12.8%

What do the screens show for `COc1ccccc1NS(=O)(=O)c1cc(N)ccc1N1CCCCC1`?
ELG1 repair inh: -13.4%; FBPA coupling cs: -0.9; Giardia killer: 21.9; Sfp PPTase inh: 11.2µM*
